The sample as a whole holds a higher share of hits than the screen did.
TbHK1 inh: T. brucei hexokinase 1 inhibition; recombinant TbHK1, G6PDH-coupled NADH A340; inhibition, % at 10 µM; hit rate 0.11% among 220,000; AID 1430;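 active means inhibition of 50% or more in the single-dose primary screen; inactive means inhibition below 50%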
ROMK primary: human ROMK K+ channel modulation, primary screen; AID 1918; P48048; Tet-inducible ROMK, thallium flux fluorescence; actives lie on both sides; hit rate 2% among 130,000; B-score at 10 µM;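 active means signal ratio slope over the read window, or its plate-corrected B-score, at least 3 SD from the plate mean, either direction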;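 further: B-score of the F/F0 ratio slope over 7 to 12 s after thallium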
Target sequence (P48048 whole entry, looked up): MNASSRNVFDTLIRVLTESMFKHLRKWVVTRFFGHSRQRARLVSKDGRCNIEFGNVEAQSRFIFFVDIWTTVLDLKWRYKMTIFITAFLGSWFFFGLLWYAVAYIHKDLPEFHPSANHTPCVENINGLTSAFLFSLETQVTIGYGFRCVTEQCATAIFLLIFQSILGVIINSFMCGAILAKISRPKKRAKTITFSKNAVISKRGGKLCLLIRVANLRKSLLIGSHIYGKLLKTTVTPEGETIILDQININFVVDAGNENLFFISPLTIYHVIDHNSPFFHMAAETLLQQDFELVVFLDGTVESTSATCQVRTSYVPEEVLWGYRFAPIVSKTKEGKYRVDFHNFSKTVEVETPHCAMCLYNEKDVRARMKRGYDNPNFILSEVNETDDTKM
INS promoter inh: TRM-6 insulin promoter activity inhibition; TRM-6 cells (human fetal islet line), insulin promoter-eGFP reporter, imaging; reporter expression induced with tamoxifen; inhibition, % at 2 µM; hit rate 0.9% among 130,000;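 active means inhibition above the mean plus 3 SD, with well images judged a real hit on visual review, cut at about 60% in these data, passing the limit was not always enough; inconclusive means inhibition over the cutoff but images rejected on review; inactive means inhibition not above the cutoff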
HSV augment: HSV replication enhancement; HSV replication augmentation in cells, fold increase; maximum fold increase; hit rate 0.005% among 220,000; in the data active means maximum fold increase above about 1.5; inconclusive means no clear call, values can overlap the other calls; tested in PC3 cells
Ins promoter up: MIN6 insulin promoter up-regulation | MIN6 insulin promoter-GFP reporter, high-content imaging; hits give high values | z-score at 5 µM | hit rate 0.3% among 190,000 | AID 1625;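 active means z-score above 3 at 5 µM with at least 500 cells counted in the well; inconclusive means wells under 500 cells, flagged as cytotoxic or low count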
ROMK hit retest: human ROMK channel modulation, retest confirmation; hit rate 54% among 3,000; shares compounds with ROMK primary; normalized thallium flux (F/F0 slope) at 10 µM; ROMK thallium flux, fluorescence ratio; hits give low values;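 active means Flux at 10 µM at least 3 SD below or above vehicle control mean in one or both replicates; inconclusive means no clear call, values can overlap the other calls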
* hit, by the source's call; i = inactive; ? = inconclusive; nt = no result shown.

SMILES	TbHK1 inh	ROMK primary	INS promoter inh	HSV augment	Ins promoter up	ROMK hit retest
COc1ccc(CCNC(=O)CCC(=O)Nc2nnc(C(C)C)s2)cc1OC	31.4	0.962	-31.0	i	0.37	nt
Fc1ccc(Nc2nnc(C(F)(F)F)s2)cc1Cl	-7.9	nt	nt	i	-0.56	0.0615*
N#C/C(=C\Nc1ccccc1O)c1nc2ccccc2o1	0.5	-0.21	-31.0	i	0.58	nt
N#Cc1nc(-c2cccc(Cl)c2)oc1NCc1cccnc1	-21.4	-0.366	0.0	i	nt	nt
CCC(=O)N1CCN(c2ccccc2NC(=O)COc2cc(C)ccc2C(C)C)CC1	-10.7	-3.51*	-37.1	i	-3.26	0.066*
O=C(Nc1cccnc1)NC1CCCCC1	0.2	-0.0796	40.0	i	0.57	nt
O=C(CCc1ccccc1)NC(=S)Nc1ccccc1Br	-1.5	-1.47	nt	i	0.05	nt
O=C(Nc1ccccc1)/C(=C/c1cccnc1)NC(=O)c1ccco1	-1.9	nt	33.3	i	0.01	nt
CC(=O)/C(=C/c1ccccc1)C(=O)Nc1ccccc1C	-2.2	-3.55*	nt	i	-0.3	0.0484*
COc1ccc(CC(=O)N2CCN=C2SCc2cccc([N+](=O)[O-])c2)cc1	-1.6	-0.0235	-216.7	i	-0.81	nt
O=[n+]1c2c(n([O-])c3cc(F)c(N4CCCC4)cc31)CCCC2	-22.6	-6.33*	nt	?	0.26	0.0433*
C[C@@H](C(=O)Nc1cccc(S(=O)(=O)N2CCOCC2)c1)N1C(=O)C2CC=CCC2C1=O (stereo not given in full)	-3.5	0.252	31.6	i	0.06	nt
COc1cccc(CN2CCNC(=O)C2CC(=O)NCc2cn3ccc(C)cc3n2)c1OC (stereo not given)	-8.2	nt	nt	i	-0.76	nt
COc1ccccc1N1CCN(C2CCN(C3CCC(c4ccccc4)CC3)CC2)CC1 (stereo not given)	-21.6	-3.12*	nt	i	nt	0.061*
C=CCN=C1CC(C)(C)C(C(=O)OC)C(O)=C1C(=O)CCC (stereo not given)	-7.4	1.06	nt	i	-0.08	nt
CSCCC(NC(=O)c1ccc(C(C)(C)C)cc1)C(=O)O (stereo not given)	1.8	0.0795	-144.4	i	-1.45	nt
CCOC(=O)CSc1ccc(-c2nc3ccccc3[nH]2)cn1	-8.2	nt	57.1	i	0.72	nt
CCOC(=O)Cn1nnnc1C(C(C)C)N(Cc1cccs1)Cc1cc2cc(C)ccc2[nH]c1=O (stereo not given)	-15.1	-0.384	3.3	i	1.36	nt
O=C(COC(=O)/C=C/c1ccc(Cl)cc1Cl)NCc1ccco1	1.5	0.342	nt	i	-0.82	nt
CN(C)CCCNC(=O)/C(=C\c1ccc(-c2ccc(Br)cc2)o1)NC(=O)c1ccccc1	-34.1	-3.9*	0.0	i	nt	0.0539*
Clc1cc(Br)ccc1OCCCNCc1ccccc1	23.0	-4.28*	0.0	i	-0.38	0.0592*
Cc1ccc(OCC(=O)Nc2ccccc2N2CCCC2)c(C)c1	7.5	0.552	0.0	i	0.44	nt
CN=c1scc(C)n1/N=C/c1ccc(O)cc1	-29.5	nt	0.0	i	-0.3	nt
COC(=O)C1C(c2ccccc2)C(C(=O)O)C1c1ccccc1 (stereo not given)	-3.6	1.98	10.0	i	nt	0.0748
CCCCn1c(N)c(N(CCOC)C(=O)CN2c3ccccc3CC2C)c(=O)[nH]c1=O (stereo not given)	5.6	0.172	-60.0	?	0.39	nt
SMILES	TbHK1 inh	ROMK primary	INS promoter inh	HSV augment	Ins promoter up	ROMK hit retest
Cc1ccc(-c2nc(CSCC(=O)NCCN3CCN(Cc4ccccc4)CC3)c(C)o2)cc1	-4.7	-3.71*	nt	i	-0.57	?
O=C1NC(=S)S/C1=C\c1coc2ccc(O)cc2c1=O	8.8	nt	nt	i	0.1	0.0319*
CN1c2cccc3cccc(c23)N(C)C1(C)C	-12.5	-0.0608	-6.1	nt	nt	nt
COc1ccc(CNC(=O)C/C(C)=N/NC(=O)COc2ccc(Br)cc2)cc1	2.3	0.0409	nt	i	-0.1	nt
CCC1CCCCN1S(=O)(=O)c1ccc(S(=O)(=O)N(Cc2ccccn2)CC2CCCO2)cc1 (stereo not given)	-2.0	-2.4	16.0	i	-0.56	nt
Fc1ccc(C2=NNC(=NCc3ccccc3)SC2)cc1F	-5.4	-2.97*	-28.6	i	-0.62	?
CCOCCCNC(=O)/C(C#N)=C/c1cc(OC)c(O)c([N+](=O)[O-])c1	-11.5	3.02*	nt	i	0.47	0.0837
C/C(=N\NC(=O)c1cc2ccccc2cc1O)c1cc2ccccc2o1	-91.0	nt	nt	i	-0.09	0.127*
Cc1nn(CCC(=O)NNC(=S)NCC(C)C)c(C)c1Br	-6.4	0.222	-26.7	i	0.06	nt
CC(=O)Nc1ccc(NC(=O)CN(C)CC(=O)Nc2ccccc2Br)cc1	-3.5	0.952	nt	i	0.13	nt
O=C(c1cccs1)c1no[n+]([O-])c1C(=O)c1cccs1	2.7	nt	24.1	i	3.78*	0.0285*
Cc1ccc(/C(O)=C/c2nc3cc(C)ccc3oc2=O)cc1	-26.3	-2.37*	nt	i	0.67	0.0481*
CN(C)c1nc(C=C(C#N)C#N)c(Cl)n1-c1ccc(F)cc1	-8.6	-3.92*	nt	i	0.35	0.0593*

Compound activity: PubChem, several laboratories
